Among all 330,000 compounds or so, about 1,100 (0.33%) were called active. Shown is part of a subset that was picked to be rich in actives. Values without a mark were called inactive.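 The calls were made as follows: active = inhibition above about 40% at 20 µM (limit read from the data); inactive = the rest.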

For the assay, the target named is Apelin receptor (Homo sapiens) (UniProt P35414). The experiment in a line: blockade of apelin-induced APJ beta-arrestin recruitment – CHO-K1 cells, beta-arrestin complementation, luminescence, primary screen (AID 2521).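 Also: cells challenged with 10 nM apelin-13 agonist together with compound; plate controls were apelin-13 plus DMSO wells for no effect and DMSO wells lacking apelin-13 for full effect.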 As to conditions: at 20 µM, active compounds read high. On the technique in general: Arrestin recruitment assays detect the binding of arrestin to an activated receptor.
Chain of Apelin receptor (Homo sapiens) (P35414 whole entry, looked up): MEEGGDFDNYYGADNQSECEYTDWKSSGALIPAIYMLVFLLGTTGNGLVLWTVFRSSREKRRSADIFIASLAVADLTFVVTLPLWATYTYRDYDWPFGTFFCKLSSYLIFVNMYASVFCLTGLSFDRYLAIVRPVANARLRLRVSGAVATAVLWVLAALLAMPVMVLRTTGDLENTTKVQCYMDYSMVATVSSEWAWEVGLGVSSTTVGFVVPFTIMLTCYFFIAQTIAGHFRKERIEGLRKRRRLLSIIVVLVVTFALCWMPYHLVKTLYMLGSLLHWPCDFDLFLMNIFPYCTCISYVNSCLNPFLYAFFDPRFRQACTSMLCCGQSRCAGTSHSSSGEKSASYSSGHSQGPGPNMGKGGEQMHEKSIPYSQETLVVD
The inhibition is the drop in the measured response relative to a control, in per cent. On to `CSc1cc(C)n(-c2ccccc2C)c(=S)c1C(C)=O`, for which the inhibition is 7.52%.
For `O=[N+]([O-])C(=c1ccc2c(c1)N1C3=C(CCCC3)CC3CCCCC31N=2)[N+](=O)[O-]` (stereo not drawn), the inhibition was -3.42%.
With `O=C(NCCS(=O)(=O)NCc1ccc(Cl)cc1)c1ccccc1`, the inhibition is -4.12%.
With `O=C(O)CC1S/C(=N\N=C/c2ccccc2O)N(c2ccc(O)cc2)C1=O` (stereo not drawn), the inhibition is -8.74%.
For `O=C(c1cccc(-n2cccc2)c1)N1CCN(S(=O)(=O)c2ccc(F)cc2)CC1`, the inhibition is -9.43%.
As for `S=C(NNC(=S)NC1CC2C=CC1C2)NC1CC2C=CC1C2` (stereo not drawn), the inhibition is 9.22%.
On to `COCCn1c(SCC(=O)Nc2ccccc2F)nc2c(c1=O)SCC2`, for which the inhibition was 10.3%.
As to `Nc1nc(SCC(=O)NNc2c(Cl)cc(Cl)cc2Cl)n[nH]1`, the inhibition is -14.8%.
Regarding `COc1ccc(C(=O)C[n+]2ccc(N)c(C)c2C)cc1`, the inhibition is 4.36%.
With `Cc1ccc(CC(=O)Nc2cccc(C#N)c2)cc1`, the inhibition is 7.58%.
The result for `CC(C)(C)c1ccc(NC(=O)COC(=O)CCc2nc3ccccc3c(=O)[nH]2)cc1` reads 9.52%; that for `COc1cc(/C=C2/SC(=S)N(Cc3ccccc3)C2=O)cc(OC)c1O`, 44.9% (active).
The result for `CCC(C)NC(=O)N[C@@H](CCSC)C(=O)O` (stereo partly drawn) reads 3.5%; that for `O=C1Oc2ccccc2C(=O)/C1=C/c1ccccc1O`, 3.82%; that for `O=C(NNC(=S)NC1CC2CCC1C2)c1ccc(Cl)cc1` (stereo not drawn), -4.76%.
For the compound `CC1=C(C(=O)Nc2cc(C)ccn2)C(c2cnn(C)c2)C2=C(CC(c3ccccc3)CC2=O)N1` (stereo not drawn), the inhibition was -2.45%.
The same measure for `COc1cccc(NC(=O)C/C(C)=N/NC(=O)C2CCCCC2)c1`: -8.71%.
Regarding `COc1cc(/C=C(\C#N)c2nc3c(s2)CC(C)CC3)ccc1O` (stereo not drawn), the inhibition was 40.9% (active).
Turning to `O=[N+]([O-])c1ccccc1S(=O)(=O)Nc1cccc2cccnc12`, the inhibition is 53.5% (active).
Regarding `Cc1ccc(/C=N/NC(=S)Nc2cccc(S(=O)(=O)N(C)C)c2)o1`, the inhibition was -8.56%.
As to `COc1cccc(CC2(CO)CCN(Cc3cnc(-c4cccc(C)c4)nc3)CC2)c1`, the inhibition was -17.4%.
Consider `COc1ccc(O)c(/C=N/N=C/c2cccc([N+](=O)[O-])c2)c1`, for which the inhibition was 15.6%.
Turning to `COc1cc(NS(=O)(=O)c2ccc3ccccc3c2)c2ncccc2c1`, the inhibition is 65.3% (active).
With `CC(C)C[C@@H](N)c1nnc(SCC(=O)c2ccc(Cl)cc2)o1`, the inhibition was 6.62%.
Consider `Cn1c(N)cc(-c2ccc(F)cc2)c(C#N)c1=O`, for which the inhibition was 16%.
`O=C(Cc1c(Cl)cccc1Cl)NC1CC1`: the inhibition is 14.9%.
Regarding `O=C(C1CC(=O)N(c2ccc(Br)cc2)C1)N1CCCC1` (stereo not drawn), the inhibition was -9.51%.
The result for `CCc1ccc(CNC(=O)C2CCCN(c3nc4ccccc4o3)C2)cc1` (stereo not drawn) reads -5.94%.
For the compound `Cc1cc(C=O)c(C)n1-c1ccc(NC2CCCCC2)c([N+](=O)[O-])c1`, the inhibition is 11.5%.
With `Cn1cnc2c1c(=O)n(Cc1c(Cl)cccc1Cl)c(=O)n2C`, the inhibition is -5.54%.
As for `COc1ccc(CNc2cc(C)cc(C)c2)cc1OC`, the inhibition is -9.47%.
Regarding `CCCCCCNC(=O)CSc1nccn1Cc1ccccc1`, the inhibition is 15.6%.
As for `CCNC(=S)N(CCN(CC)CC)Cc1cc2cc3c(cc2[nH]c1=O)OCO3`, the inhibition is 12.3%.
For `CN(CC(=O)Nc1ccc(F)c(F)c1F)C(=O)C1CC(=O)N(C2CCCC2)C1` (stereo not drawn), the inhibition is 19.9%.
For the compound `CN(C(=O)COC(=O)Cn1cnc2c1c(=O)n(C)c(=O)n2C)C1(C#N)CCCCC1`, the inhibition is -8.66%.
The result for `CN=C1C=C/C(=N/N=c2\ccn(O)cc2C)C=C1C` reads 46% (active); that for `O=C(/C=C/c1cccs1)NCc1cccnc1`, -1.62%.
Take `COc1cc(Nc2nc3ccc(Cl)cc3n3cnnc23)cc(OC)c1OC`: the inhibition is -3.66%.
In the case of `Cc1ccc(SC(C)C(=O)NCc2ccc(F)cc2)cc1` (stereo not drawn), the inhibition is 16.8%.
In the case of `CCNS(=O)(=O)c1ccc(NC(=O)c2cncc(Br)c2)cc1`, the inhibition is 3.77%.
The same measure for `Cc1cccc(-n2c(O)c(C=Nc3ccccc3N)c(=O)[nH]c2=O)c1`: 55.5% (active); for `Cc1cc(Cl)nc(NC(=O)Nc2cccc(Cl)c2)n1`: 12.4%.
In the case of `O=C(Nc1c2c(nn1-c1cccc(Cl)c1)CS(=O)(=O)C2)c1cccs1`, the inhibition is -12.4%.
As for `COC(=O)Cc1ccc(OC(=O)C2CCN(S(=O)(=O)c3ccc(OC)c(OC)c3)CC2)cc1`, the inhibition was 11.3%.
The same measure for `Cn1cccc1C(=O)OCC(=O)c1ccc(Br)s1`: 6.14%; for `CCOC(=O)C1=C(NC(=S)NC(=O)c2ccccc2)c2ccccc2CC1(C)C`: -12.1%.
For the compound `Cc1cccc(NC(=S)Nc2ccc(Cl)c(Cl)c2)c1`, the inhibition was 9.23%.
For `CC1CCCCN1C(=O)CCS(=O)(=O)Cc1ccccc1` (stereo not drawn), the inhibition is 11.3%.
With `NS(=O)(=O)c1ccc(CCNS(=O)(=O)c2cccc3cccnc23)cc1`, the inhibition is -8.92%.
In the case of `O=C(Nc1ccc([N+](=O)[O-])cc1)C1(c2ccccc2)CCOCC1`, the inhibition was 4.46%.
For `CC(C)C(=O)N1CCC2(CC1)Oc1ccc(F)cc1C(=O)C21CC(c2ccccc2)=NO1` (stereo not drawn), the inhibition is -0.0582%.
For `CNC(=O)Nc1cc(C(C)(C)C)no1`, the inhibition was 8.23%.
In the case of `COc1cccc2sc(Nc3nc(C)c(C(C)=O)s3)nc12`, the inhibition was 60.9% (active).
Take `CSCCC(NC(=O)COc1ccccc1)C(=O)OCC(=O)c1cc2ccccc2o1` (stereo not drawn): the inhibition was 56.3% (active).
In the case of `COc1cccc(NC(=O)C(=O)c2cn(CC(=O)N3CCOCC3)c3ccccc23)c1`, the inhibition was -7%.
On to `Cc1cc2c(c(=O)n1C)C(C(C)C)C(C#N)=C(N)O2` (stereo not drawn), for which the inhibition was -2.07%.
With `O=[N+]([O-])c1cc(Cl)cc(/C=N/NC(=S)Nc2cc(S(=O)(=O)N3CCOCC3)ccc2Cl)c1O`, the inhibition is 42.1% (active).
Turning to `O=C(CN1C(=O)NC2(CCCC2)C1=O)Nc1ccc(F)c(F)c1F`, the inhibition is 8.35%.

For the origin of these results see PubChem BioAssay AID2521 (Sanford-Burnham Center for Chemical Genomics, 2010).
